The list is not random: actives were taken first. Their share in the collection is about 1.8%.
PABP polyA inh – blocks human PABP binding to poly(A) RNA; P11940; fluorescence polarization; calls only at 35 µM; actives 1% (n = 290,000); AID 2014;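 note: calls also rest on retests at 20 µM and on dose response follow-up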
MEX-5 binding – C. elegans MEX-5 TCR-2 RNA binding activity; Q9XUB2; MEX-5/FITC-TCR2 RNA binding, fluorescence polarization; stronger effect = lower value; activity score (negative = inhibition of binding), % at 10 µM; actives 0.38% (n = 300,000); AID 1832;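 active = inhibition past about -25% in most replicates, and total fluorescence under double the plate's negative control median, limit read from the data; inconclusive = replicates evenly split on the limit, or fluorescence at least double controls; inactive = too little inhibition in most replicates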;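 note: 0% = DMSO and -100% = 5 µM competing unlabeled TCR2 RNA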
eIF4H FP inh – inhibitors of RNA binding by human eIF4H | Q15056 | actives 0.94% (n = 290,000) | inhibition, % at 35 µM | eIF4H fluorescence polarization binding assay;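 note: calls also rest on retests at 20 µM and on dose response follow-up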
EBV gp42 block – EBV gp42 inhibition; Fluorescence polarization binding assay, mP read-out; inhibition, % (tested at 21.74 µM); actives 0.42% (n = 220,000); in the data active = inhibition above about 50%
Target sequence (Q1HVG2 whole entry, looked up): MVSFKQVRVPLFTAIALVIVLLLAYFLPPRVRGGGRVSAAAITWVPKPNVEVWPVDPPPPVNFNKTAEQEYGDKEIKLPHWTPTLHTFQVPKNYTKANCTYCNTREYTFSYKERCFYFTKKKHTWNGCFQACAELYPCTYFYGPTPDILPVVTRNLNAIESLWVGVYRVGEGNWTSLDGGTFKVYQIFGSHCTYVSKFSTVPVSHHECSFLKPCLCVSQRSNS
PABP1 MLLE inh – blocks PAM2 peptide binding to the PABP1 MLLE domain. inhibition, % at 20 µM. actives 0.36% (n = 360,000). P11940. GST-MLLE / FITC-PAM2 fluorescence polarization; in the data active = inhibition above about 35%, passing the limit was not always enough;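 note: plate controls were DMSO wells with GST-MLLE for no effect and wells lacking GST-MLLE protein for full effect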
Numbers without * were called inactive; i = inactive; ? = inconclusive; · = not tested or not shown; + = active, no number. Unless noted, the rule behind the calls is not given here.

SMILES	PABP polyA inh	MEX-5 binding	eIF4H FP inh	EBV gp42 block	PABP1 MLLE inh
Cc1sc2nc(COC(=O)c3ccc(Cl)c(N)c3)[nH]c(=O)c2c1C	+	2	74*	-13	-21
O=C(CSc1nnc(-c2ccco2)o1)c1ccc[nH]1	i	-1	83*	-7	-2
COc1cccc(Nc2nc(C(N)C3CCCCC3)cs2)n1 (stereo not drawn)	·	·	·	·	-8
O=C(O)c1ccc(CN2C(=O)c3ccc(C(=O)O)cc3C2=O)cc1	i	-1	-4	·	10
CN(C)CCCNc1ccc(-c2n[nH]c(=O)c3ccccc23)cc1[N+](=O)[O-]	i	-1	-8	·	-12
COc1ccc(NC(=O)c2ccc(-c3ccc([N+](=O)[O-])cc3)o2)cc1OC	i	-1	-13	9	10
CCN(CC(=O)Nc1c(F)cccc1F)C(=O)CNC(=O)c1ccc2ccccc2c1	·	·	·	·	2
O=c1oc(-c2cccnc2)nc2ccccc12	i	-1	5	-2	-2
Cc1ccc(/C=C/C(=O)O)cc1S(=O)(=O)N1CCc2ccccc2C1	i	2	4	-10	1
COc1ccc(S(=O)(=O)N2CCCCC2c2cc(C(=O)NCc3ccccc3)no2)cc1 (stereo not drawn)	·	·	·	·	8
NCc1cc2c3c(c1)CCCN3CCC2	+	-2	93*	·	36*
Nc1nc(-c2ccco2)c(-c2ccco2)s1	?	-1	?	-13	44*
CC(=O)c1ccc(OC(C)C)c(Cc2c(O)nc(N)[nH]c2=O)c1	+	1	0.7*	-12	-16
O=S(=O)(NNC(=S)Nc1ccc(S(=O)(=O)Nc2ncccn2)cc1)c1ccc(Br)cc1	i	-99*	4	·	27
O=C(Nc1nc(OCC(F)(F)F)cnc1/C=C\c1ccccc1)c1ccccc1	·	·	·	·	-3
COc1ccc(NC(=O)CSc2nnc(NC(C)=O)s2)c([N+](=O)[O-])c1	i	2	2	8	37*
O=S(=O)(O)Sc1ccccc1	·	·	·	·	35
COc1nc(NCCC2=CCCCC2)nc(OC)n1	i	0	-8	138*	2
CC(C)c1ccc(C2C3CSCC=C3C(C#N)=C(N)C2(C#N)C#N)cc1 (stereo not drawn)	+	3	128*	-27	·
COC(=O)C(/C=N/OCc1ccc([N+](=O)[O-])cc1)NC(=O)c1ccccc1 (stereo not drawn)	+	-2	?	1	4
Cc1ccc2cc(C)c3nnc(SCC(=O)c4cccs4)n3c2c1C	+	-1	96*	13	4
CC(=O)c1cc2c(cc1NC(=O)CSc1ncccn1)OCO2	·	·	·	·	-127
Cc1cc(C)cc(C(O)c2ncc(-c3ccccc3Cl)[nH]2)c1 (stereo not drawn)	·	·	·	·	4
NS(=O)(=O)c1ccc(NC(=S)NNC(=O)CCC(=O)Nc2ccccc2Cl)cc1	i	-31*	-6	·	-12
CC1(OC(=O)CCc2ccccc2)C(=O)C=C2C=C(C3CC3)OC=C2C1=O (stereo not drawn)	·	-19	·	·	·
SMILES	PABP polyA inh	MEX-5 binding	eIF4H FP inh	EBV gp42 block	PABP1 MLLE inh
O=C(O)CN1C(=O)/C(=C2\SC(=S)N(C(Cc3ccccc3)C(=O)O)C2=O)c2ccccc21 (stereo not drawn)	i	2	5	·	39*
CC(C)CN(C(=O)COC(=O)c1ccc2c(c1)NC(=O)CS2)C1CCS(=O)(=O)C1 (stereo not drawn)	i	-4	4	-8	55*
CC(C)C(=O)Nc1ncc(C(F)(F)F)cc1Cl	i	0	10	-14	1
Cc1ccc(SC2CC(=O)N(c3ccc4c(c3)OCCO4)C2=O)cc1 (stereo not drawn)	i	2	-8	0	42*
N#Cc1cnn2c(=O)[nH]cnc12	·	·	·	·	-9
O=C(N/N=C1\C(=O)c2cccc3cccc1c23)c1ccc(O)cc1	i	0	28	8	-9
CN1C(=O)c2ccc(N3CCCC3)cc2C1=O	+	-10	72*	32	10
c1ccc(-c2cn3nc4c(nc3n2)CCCC4)cc1	i	-37*	6	63*	88
